Assay results as given in PubChem BioAssay (EPA / NIEHS).
Records with an inconclusive call do not appear. The source holds several records for some structures; these can differ, active in one and inactive in another. Activity calls are given as the source filed them. How the source made its calls, unless noted: active means hit-call score of the fitted dose curve at least 0.9, where 1 is the maximum; inactive means score below 0.9.

Legend:
[1] = TOX21_p53_BLA_p3_viability: Viability Assessment in the Tox21 HCT-116 p53 Agonism Beta-lactamase Assay, Phase 3 (AID 2283593; active means hit-call score of the fitted dose curve at least 0.9, where 1 is the maximum;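 further: cells exposed to compound for 16 h before reading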)
Procedure, shortened: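 HCT116 cells, 4000/well, dosed 5 h after plating by pin transfer (217-fold dilution from DMSO stock) and incubated 16 h at 37C, 5% CO2. Viability read as ATP luminescence with CellTiter-Glo after 30 min at room temperature.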

[2] = CCTE_Shafer_MEA_dev_firing_rate_mean: CCTE's Neural Network Formation Assay for Mean Firing Rate, Shafer Lab (AID 2284031)
Procedure, shortened: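 Extracellular spike frequency, AUC over DIV 5–12 recordings, in rat cortical neuron MEA cultures dosed from plating; loss direction vs DMSO.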

[3] = CCTE_Shafer_MEA_dev_per_burst_spike_percent: CCTE's Neural Network Formation Assay for Percent of Spikes in a Burst, Shafer Lab (AID 2284032)
Procedure, shortened: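 Value is trapezoidal AUC over recordings on days 5, 7, 9 and 12 of the well-mean fraction of spikes falling in single-electrode bursts; rat cortical cultures exposed continuously from plating, treatment renewed DIV 5 and 9, fitted downward against DMSO.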

[4] = CCTE_Shafer_MEA_dev_burst_rate: CCTE's Neural Network Formation Assay for Burst Rate, Shafer Lab (AID 2284042)
Procedure, shortened: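 Primary rat cortical neurons on PEI-coated 48-well MEA plates (laminin added with cells at plating) (16 electrodes/well), exposed from plating to day 12, dosing renewed at DIV 5 and 9. Burst rate averaged over active electrodes, recorded DIV 5, 7, 9, 12, summarized as AUC; loss versus DMSO.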

[5] = CCTE_Shafer_MEA_dev_bursting_electrodes_number: CCTE's Neural Network Formation Assay for Number of Bursting Electrodes, Shafer Lab (AID 2284043; active means hit-call score of the fitted dose curve at least 0.9, where 1 is the maximum)
Procedure, shortened: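 Rat cortical primary neurons, 48-well MEA, 16 electrodes/well; dosing DIV 0–12, re-dosed with full media change DIV 5, 9. Recordings DIV 5/7/9/12, AxIS adaptive spike detector; bursting electrode = ≥1 burst/2 min. AUC across days; loss of signal vs DMSO.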

[6] = CCTE_Shafer_MEA_dev_per_burst_interspike_interval: CCTE's Neural Network Formation Assay for Burst Interspike Interval, Shafer Lab (AID 2284044)
Procedure, shortened: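 Rat cortical primary cultures, 16 electrodes/well; compound from plating, renewed with full media change DIV 5 and 9. Spikes via adaptive detector; per-burst ISI well-mean over active bursting electrodes; AUC of DIV 5/7/9/12 recordings; loss-direction fit vs DMSO.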

[7] = CCTE_Shafer_MEA_dev_interburst_interval_mean: CCTE's Neural Network Formation Assay for Mean Interburst Interval, Shafer Lab (AID 2284046);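 further: well-mean interburst interval of bursting electrodes as AUC over four recording days; curve fitted for decrease in interburst interval relative to DMSO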
Procedure, shortened: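 Recordings on days 5, 7, 9 and 12 give well-mean interburst interval across actively bursting electrodes, summarized as area under the curve. Cultures: rat cortical neurons, continuous exposure from day 0, compound renewed at feeds; decrease analyzed versus DMSO.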

[8] = CCTE_Shafer_MEA_dev_inter_network_spike_interval_mean: CCTE's Neural Network Formation Assay for Mean Inter-network Spike Interval, Shafer Lab (AID 2284047)
Procedure, shortened: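 Primary rat cortical neurons on 16-electrode MEA wells, exposed from plating day 0 through DIV 12, compound renewed at DIV 5 and 9 media changes. Mean interval between network-spike peaks recorded DIV 5, 7, 9, 12; collapsed as trapezoidal AUC, fitted downward versus DMSO.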

[9] = CCTE_Shafer_MEA_dev_network_spike_number: CCTE's Neural Network Formation Assay for Number of Network Spikes, Shafer Lab (AID 2284048);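 further: synchronized bursts across electrodes counted on days 5 7 9 12 and integrated as AUC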
Procedure, shortened: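 Rat cortical primary cultures on 48-well MEA (16 electrodes/well); continuous exposure DIV 0–12, full medium and treatment exchange DIV 5, 9. Readout: network spike count, AxIS adaptive detection, recordings DIV 5/7/9/12 collapsed to AUC; loss-of-signal fit, DMSO baseline.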

[10] = CCTE_Shafer_MEA_dev_network_spike_peak: CCTE's Neural Network Formation Assay for Mean Number of Electrodes in Network Spike, Shafer Lab (AID 2284049)
Procedure, shortened: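 Network-spike peak electrode count from recordings on days 5, 7, 9 and 12 was combined as trapezoidal area under the curve. Rat cortical cultures were treated continuously from plating, with compound renewed at each feed (DIV 5, 9); fits versus DMSO.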

[11] = CCTE_Shafer_MEA_dev_spike_duration_mean: CCTE's Neural Network Formation Assay for Mean Spike Duration, Shafer Lab (AID 2284051);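 further: mean network spike duration pooled as area under curve over DIV 5 to 12 recordings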
Procedure, shortened: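 Primary rat cortical neurons on 16-electrode MEA wells (PEI-coated, laminin in plating drop), exposed from plating through DIV 12 with compound renewed at DIV 5 and 9. Mean network-spike duration recorded DIV 5, 7, 9, 12; trapezoidal AUC across days, DMSO baseline.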

[12] = CCTE_Shafer_MEA_dev_network_spike_duration_std: CCTE's Neural Network Formation Assay for Standard Deviation of Network Spike Duration, Shafer Lab (AID 2284052);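 further: area under curve of spike duration SD across recording days 5 to 12; hits are decreases in network spike duration SD versus DMSO vehicle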
Procedure, shortened: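 Primary rat cortical neurons on PEI-coated 16-electrode MEA wells, exposed from plating day 0 through day 12 with compound renewed at DIV 5 and 9. Network spike duration SD recorded on days 5, 7, 9, 12, collapsed as trapezoidal AUC; loss-of-signal fit versus DMSO.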

[13] = CCTE_Shafer_MEA_dev_per_network_spike_spike_number_mean: CCTE's Neural Network Formation Assay for Mean Number of Spikes in a Network Spike, Shafer Lab (AID 2284053)
Procedure, shortened: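 Primary rat cortical neurons on 48-well, 16-electrode MEA plates were exposed from plating to DIV 12, with dosing renewed on DIV 5 and 9. Spikes per network spike (0.05 s peak window) were recorded on DIV 5, 7, 9 and 12 and collapsed as trapezoidal AUC versus DMSO.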

[14] = CCTE_Shafer_MEA_dev_LDH: CCTE's Lactate Dehydrogenase Assay for Cytotoxicity in the Neural Network Formation Assay, Shafer Lab (AID 2284068; active means hit-call score of the fitted dose curve at least 0.9, where 1 is the maximum;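 further: exposure for twelve days from plating with re-dosing on DIV 5 and 9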)
Procedure, shortened: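 Primary rat cortical neurons were plated on PEI/laminin MEA plates and exposed from day 0 for twelve days, with compound renewed at DIV 5 and 9. Cytotoxicity was determined by spectrophotometric LDH assay relative to DMSO.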

[15] = CCTE_Shafer_MEA_dev_AB: CCTE's Alamar Blue Assay for Cytotoxicity in the Neural Network Formation Assay, Shafer Lab (AID 2284083; active means hit-call score of the fitted dose curve at least 0.9, where 1 is the maximum;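 further: twelve days of exposure from plating with re-dosing on DIV 5 and 9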)
Procedure, shortened: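 Primary rat cortical neurons on PEI-coated 48-well MEA plates, 1.5 x 10^5 cells/well in laminin drop; compound exposure from day 0 of plating for twelve days, renewed at medium changes on DIV 5 and 9. Viability read as resazurin reduction by fluorescence, relative to DMSO.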

[16] = CCTE_Shafer_MEA_dev_mutual_information_norm: CCTE's Neural Network Formation Assay for Mutual Information Normalization, Shafer Lab (AID 2284091)
Procedure, shortened: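 Neurons from rat cortex were seeded at 1.5 x 10^5 cells/well onto PEI-coated MEAs in a laminin drop, then exposed to compound from day 0 for twelve days. Network recordings on four days gave mutual information, summarised by AUC relative to DMSO.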

[17] = CCTE_Shafer_MEA_dev_correlation_coefficient_mean: CCTE's Neural Network Formation Assay for Mean Correlation Coefficient, Shafer Lab (AID 2284093)
Procedure, shortened: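 Spontaneous activity recorded on days 5, 7, 9 and 12 post-plating; pairwise spike correlations are averaged across active electrodes and collapsed to an area-under-curve. Rat cortical cultures are dosed from plating through 12 days, with compound renewed at media changes.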

[18] = target: Cellular tumor antigen p53 (Homo sapiens) (UniProt P04637); test: TOX21_p53_BLA_p3_ratio: Tox21 HCT-116 p53 Agonism Beta-lactamase Assay, Ratio, Phase 3 (AID 2283596; active means hit-call score of the fitted dose curve at least 0.9, where 1 is the maximum)
Procedure, shortened: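 Cells were seeded at 4000/well, rested 5 h at 37C, then dosed with DMSO compound solutions (217-fold dilution) for 16 h. CCF4-AM substrate was loaded for 2 h at room temperature, and the 460/530 nm emission ratio was fitted for gain of signal versus DMSO.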

[19] = CCTE_Harrill_HTTr_Viability_MCF7: CCTE's 6-hour Cell Viability Assessment for the High-Throughput Transcriptomics (HTTr) Platform, in MCF-7 cells cultured in DMEM + 10% fetal bovine serum, Harrill Lab (AID 2284010)
Procedure, shortened: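 Eight-point concentration series, six-hour exposure. Propidium iodide exclusion imaged to assess membrane integrity as a cytotoxicity readout; bidirectional fitting was done with DMSO as negative control and activity baseline.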

[20] = CCTE_Harrill_HTTr_Apoptosis_MCF7: CCTE's 6-hour Apoptosis Assessment for the High-Throughput Transcriptomics (HTTr) Platform, in MCF-7 cells cultured in DMEM + 10% fetal bovine serum, Harrill Lab (AID 2284011)
Procedure, shortened: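 MCF-7 cells in DMEM + 10% fetal bovine serum were exposed to chemicals for 6 hours over an eight-point dilution series. Caspase-3/7 activation was imaged by high content imaging with CellEvent Caspase 3/7 Green; bidirectional fitting used DMSO as baseline.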

[21] = CCTE_Harrill_HTTr_CellCount_MCF7: CCTE's Cell Proliferation Assessment for the High-Throughput Transcriptomics (HTTr) Platform, Harrill Lab (AID 2284012; active means hit-call score of the fitted dose curve at least 0.9, where 1 is the maximum;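 further: count of Hoechst-stained nuclei per well by high-content imaging in MCF-7 cells; cells exposed to compound for six hours; intended direction is loss of nuclei count meaning fewer cells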)
Procedure, shortened: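 For this full-screen endpoint, MCF-7 cultures received eight compound dilutions for six hours. Well nuclei counts from Hoechst imaging were analyzed relative to DMSO.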

[22] = ACEA_ER_AUC_viability: ACEA Biosciences xCELLigence Real-Time Cell Analysis on Estrogen Receptor Agonism for Viability (AID 2283782; active means hit-call score of the fitted dose curve at least 0.9, where 1 is the maximum;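 further: hit means loss of impedance signal meaning reduced cell growth or viability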)
Procedure, shortened: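 Read-out: real-time electrical impedance (RT-CES) area under curve, loss of signal taken as reduced viability, normalized to DMSO baseline. T-47D cells, charcoal-stripped serum medium, compounds up to 100 uM final, continuous exposure, 80 h.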

[23] = target: Thyroid hormone receptor alpha (Rattus norvegicus) + Thyroid hormone receptor beta (Rattus norvegicus) (UniProt P18113+P63059); test: TOX21_TR_LUC_GH3_Antagonist_Followup: Tox21 GH3 Thyroid Hormone Receptor Antagonism Luciferase Follow-Up Assay (AID 2283942; active means hit-call score of the fitted dose curve at least 0.9, where 1 is the maximum)
Procedure, shortened: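 Luminescence read-out (ONE-Glo, 30 min at room temperature) in GH3 reporter cells challenged with 1.0 nM T3 final. Compounds ran at 92 uM to 5nM over 15 concentrations for 24 h; DMSO served as negative control and baseline.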

[24] = target: THRB (gene 7068) (UniProt P10828); test: TOX21_TRB_BLA_Antagonist_Followup_ratio: Tox21 Thyroid Hormone Receptor beta Antagonism Beta-lactamase (BLA) Follow-Up Assay, Ratio (AID 2283958; active means hit-call score of the fitted dose curve at least 0.9, where 1 is the maximum)
Procedure, shortened: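 Using charcoal-stripped 2% FBS medium, human TRβ-LBD/GAL4 reporter HEK293T cells received test compounds for 18 h. The endpoint is the cleaved-to-uncleaved substrate ratio (460/530 nm).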

[25] = target: Retinoic acid receptor RXR-alpha (Homo sapiens) (UniProt P19793); test: TOX21_TR_RXR_BLA_Antagonist_Followup_ratio: Tox21 Thyroid Hormone Receptor beta Retinoid X Receptor alpha (RXRa) Antagonism Beta-lactamase (BLA) Follow-Up Assay, Ratio (AID 2283972; active means hit-call score of the fitted dose curve at least 0.9, where 1 is the maximum)
Procedure, shortened: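 RXRa-UAS-bla HEK293T cells in phenol red-free DMEM with 2% charcoal-stripped FBS; compounds at 11 concentrations in triplicate, 16 h at 37C. LiveBLAzer FRET-B/CCF4-AM substrate 2 h at room temperature; read as 460:530 nm ratio versus DMSO.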

[26] = TOX21_TR_RXR_BLA_Antagonist_Followup_viability: Viability Assessment in the Tox21 Thyroid Hormone Receptor beta Retinoid X Receptor alpha (RXRa) Antagonism Beta-lactamase (BLA) Follow-Up Assay (AID 2283979; active means hit-call score of the fitted dose curve at least 0.9, where 1 is the maximum)
Procedure, shortened: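 RXRa-bla HEK293T cells (2,500/well, phenol red-free DMEM, 2% charcoal-stripped FBS) were attached 5 h, then exposed to compounds at 11 concentrations in triplicate for 16 h at 37C. Viability measured by CellTiter-Glo ATP luminescence, bidirectional fitting versus DMSO.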

Sequence of THRB (gene 7068) (P10828 whole entry, looked up, the tested form may be a part): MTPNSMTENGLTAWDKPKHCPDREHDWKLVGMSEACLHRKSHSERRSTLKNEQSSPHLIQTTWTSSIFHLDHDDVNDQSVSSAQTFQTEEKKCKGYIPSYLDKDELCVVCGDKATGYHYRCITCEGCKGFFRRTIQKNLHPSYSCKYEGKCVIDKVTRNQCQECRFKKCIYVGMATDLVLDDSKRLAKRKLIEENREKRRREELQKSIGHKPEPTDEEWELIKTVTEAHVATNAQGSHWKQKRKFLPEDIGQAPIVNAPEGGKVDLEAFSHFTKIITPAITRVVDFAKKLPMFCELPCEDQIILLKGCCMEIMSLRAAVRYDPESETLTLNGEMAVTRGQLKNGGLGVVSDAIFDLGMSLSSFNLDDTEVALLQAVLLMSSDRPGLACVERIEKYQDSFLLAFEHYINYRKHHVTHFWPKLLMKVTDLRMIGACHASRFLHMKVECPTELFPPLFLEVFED
Sequence of Cellular tumor antigen p53 (Homo sapiens) (P04637 whole entry, looked up): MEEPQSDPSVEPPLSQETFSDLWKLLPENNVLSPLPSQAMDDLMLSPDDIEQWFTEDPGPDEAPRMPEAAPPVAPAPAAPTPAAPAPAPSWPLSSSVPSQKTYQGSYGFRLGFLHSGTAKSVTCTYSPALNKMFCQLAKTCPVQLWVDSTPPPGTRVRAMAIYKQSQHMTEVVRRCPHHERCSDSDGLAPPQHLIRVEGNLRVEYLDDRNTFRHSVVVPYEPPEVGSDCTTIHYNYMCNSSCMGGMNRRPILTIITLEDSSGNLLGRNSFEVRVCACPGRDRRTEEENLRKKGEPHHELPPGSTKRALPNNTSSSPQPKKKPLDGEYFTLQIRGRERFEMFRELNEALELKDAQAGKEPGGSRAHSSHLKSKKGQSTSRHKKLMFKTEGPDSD
Sequence of Retinoic acid receptor RXR-alpha (Homo sapiens) (P19793 whole entry, looked up): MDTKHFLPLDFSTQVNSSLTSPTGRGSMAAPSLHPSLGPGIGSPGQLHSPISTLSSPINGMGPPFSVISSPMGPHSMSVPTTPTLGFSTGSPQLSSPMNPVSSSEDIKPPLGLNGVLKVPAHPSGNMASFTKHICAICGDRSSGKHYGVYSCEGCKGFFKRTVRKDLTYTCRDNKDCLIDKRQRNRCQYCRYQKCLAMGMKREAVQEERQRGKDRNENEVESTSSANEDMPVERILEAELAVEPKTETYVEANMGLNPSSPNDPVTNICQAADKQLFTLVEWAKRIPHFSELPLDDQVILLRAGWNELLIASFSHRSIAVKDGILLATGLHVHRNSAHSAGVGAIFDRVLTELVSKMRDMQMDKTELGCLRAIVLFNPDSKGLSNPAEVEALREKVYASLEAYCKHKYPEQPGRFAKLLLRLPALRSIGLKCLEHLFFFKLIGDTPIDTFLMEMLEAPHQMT

Question: Which AC50 [1] does the source give for CCOP(=O)(O)OCC (tested in a mixture with another compound) here?
Answer: 28.7 µM (active)

Question: What about the outcome [1] of the same compound?
Answer: inactive

Question: And the outcome [2]?
Answer: inactive

Question: What about the outcome [3] of the same compound?
Answer: inactive

Question: What about the outcome [4] of the same compound?
Answer: inactive

Question: And the outcome [5]?
Answer: inactive

Question: And the outcome [6]?
Answer: inactive

Question: What about the outcome [7] of the same compound?
Answer: inactive

Question: And the outcome [8]?
Answer: inactive

Question: And the outcome [9]?
Answer: inactive

Question: And the outcome [10]?
Answer: inactive

Question: What about the outcome [11] of the same compound?
Answer: inactive

Question: What about the outcome [12] of the same compound?
Answer: inactive

Question: And the outcome [13]?
Answer: inactive

Question: What about the outcome [14] of the same compound?
Answer: inactive

Question: And the outcome [15]?
Answer: inactive

Question: And the outcome [16]?
Answer: inactive

Question: And the outcome [17]?
Answer: inactive

Question: Which outcome [1] does the source give for CC(=O)CC(c1ccc(Cl)cc1)c1c(O)c2ccccc2oc1=O (stereo not given) here?
Answer: inactive

Question: Which outcome [18] does the source give for COc1cccc([C@@]2(O)CCCC[C@@H]2CN(C)C)c1 here?
Answer: inactive

Question: And the outcome [19]?
Answer: inactive

Question: And the outcome [20]?
Answer: inactive

Question: What about the outcome [21] of the same compound?
Answer: inactive

Question: For COC(=O)C1(O)c2ccccc2-c2ccccc21, which outcome [22] is on record?
Answer: inactive

Question: Which results are given for O=C1OC2(c3cc(Br)c(O)cc3Oc3c2cc(Br)c(O)[c]3[Hg])c2ccccc21 (stereo not given)?
Answer: outcome [23]: inactive; outcome [24]: inactive; outcome [25]: inactive; outcome [26]: inactive

Question: With OC(Cn1cncn1)(c1ccc(F)cc1)c1ccccc1F (stereo not given) as the compound, how does the outcome [19] read?
Answer: inactive

Question: What about the outcome [20] of the same compound?
Answer: inactive
